Laboratory results published in PubChem BioAssay (EPA / NIEHS).
Where “and” joins values, the source holds several entries; their conditions need not be identical. Equal entries are not always repeated. Some structures have more than one record in an assay (separate samples or runs), and their calls can disagree. Calls of active or inactive are those of the source. How the source made its calls: active means hit-call score of the fitted dose curve at least 0.9, where 1 is the maximum; inactive means score below 0.9.

Assay: ATG_E_Box_CIS: Attagene CIS-FACTORIAL HepG2 Assay for human Enhancer Box (E-box) (AID 2282936)
Details: HepG2 E-box cis-reporter transcription, actives raise or lower the signal
Procedure: ATG_CIS is a cell-based, multiplexed-readout assay that uses HepG2, a human liver cell line, with measurements taken at 24 hours after chemical dosing in a 24-well plate.ATG_E_Box_CIS is one of 52 assay component(s) measured or calculated from the ATG_CIS assay. It is designed to make measurements of mRNA induction, a form of inducible reporter, as detected with fluorescence intensity signals by Reverse transcription polymerase chain reaction (RT-PCR) and Capillary electrophoresis technology.Data from the assay component ATG_E_Box_CIS was analyzed into 1 assay endpoint. This assay endpoint, ATG_E_Box_CIS, was analyzed with bidirectional fitting relative to DMSO as the negative control and baseline of activity. Using a type of inducible reporter, measures of mRNA for gain or loss-of-signal activity can be used to understand the reporter gene at the transcription factor-level as they relate to the gene USF1. Furthermore, this assay endpoint can be referred to as a primary readout, because this assay has produced multiple assay endpoints where this one serves a reporter gene function. To generalize the intended target to other relatable targets, this assay endpoint is annotated to the dna binding intended target family, where the subfamily is basic helix-loop-helix protein.
Human liver HepG2 cells are transiently transfected with multiple reporter transcription units (MRTUs) in 6-well plates using FuGene 6 reagent (Roche; 3 ml FuGene/1 mg DNA). The MRTU constructs are regulated by a cis-regulating element (promoter). […] A major difference between the CIS and TRANS system is that in CIS activities of endogenous TFs are measured, whereas the TRANS assay evaluates changes in activities of exogenous, chimeric NR-Gal4 proteins. […] At the end of 24 hour incubation, total RNA was isolated using TriZol reagent (Invitrogen). The isolated RNA is then reverse-transcribed using oligo(dT) primer and Mo-MLV reverse transcriptase (Invitrogen) with DNAse I (Ambion) treatment for 30 min. The one-tenth of the produced cDNA was amplified by PCR using Taq DNA polymerase (Invitrogen) and two reporter sequence-specific primers. The PCR products were fluorescently labeled by primer extension with 6-arboxyfluorescein (6-FAM) 5'-labeled reporter sequence-specific primer (2 min at 95 C, 20 s at 68 C and 10 min at 72 C) and these products were digested with 5U of HpaI (New England Biolabs) for 2h at 37 C. The fragments were purified using Qiaquick PCR columns (Qiagen), analyzed on an ABI 3130xL genetic analyzer (Applied Biosystems) with peak positions identified by using a set of X-rhodamine (ROX)-labeled MapMarker1000 molecular weight standards (BioVentures). The raw capillary electrophoresis data was processed using Attagraph software (Attagene).

Question: Which outcome does the source give for CC(C)COC(=O)c1ccccc1O here?
Answer: The outcome was “inactive”.

Question: For Cc1cccc(C)c1, which outcome is on record?
Answer: Its outcome is “inactive”.

Question: Which outcome does the source give for O=[N+]([O-])c1cc(N(CCO)CCO)ccc1NCCO here?
Answer: The outcome was “inactive”.

Question: With C=C(C)C(N)=O as the compound, how does the outcome read?
Answer: The outcome was “inactive”.

Question: With C=CCCCCCCCCC(=O)OCC as the compound, how does the outcome read?
Answer: Its outcome is “inactive”.

Question: For C=CCOCC(O)CO (stereo not given), which outcome is on record?
Answer: Its outcome is “inactive”.

Question: Which outcome does the source give for O=c1cc(-c2ccc(O)cc2)oc2cc(O)cc(O)c12 here?
Answer: Its outcome is “inactive”.

Question: For CCCCCC(=O)O[C@]1(C(C)=O)CC[C@H]2[C@@H]3CCC4=CC(=O)CC[C@]4(C)[C@H]3CC[C@@]21C, which outcome is on record?
Answer: The outcome was “inactive”.

Question: With CC(=O)CCc1ccc(O)cc1 as the compound, how does the outcome read?
Answer: The outcome was “inactive”.

Question: For CCCOC(=O)CC, which outcome is on record?
Answer: The outcome was “inactive”.

Question: For CCO[Si](CCC#N)(OCC)OCC, which outcome is on record?
Answer: The outcome was “inactive”.

Question: Which outcome does the source give for COc1cc(OC)c2ccc(=O)oc2c1 here?
Answer: The outcome was “inactive”.

Question: With C1=COCCC1 as the compound, how does the outcome read?
Answer: Its outcome is “inactive”.

Question: For c1ccc2c(c1)-c1ccc3ccc4cccc5cc-2c1c3c45, which outcome is on record?
Answer: Its outcome is “inactive”.

Question: With Cc1ccc(C(C)(C)O)cc1 as the compound, how does the outcome read?
Answer: The outcome was “inactive”.

Question: What does the source list for O=C(c1ccc(OCCN2CCCCC2)cc1)c1c(-c2ccc(O)cc2)sc2cc(O)ccc12?
Answer: outcome: inactive; AC50: 11.1 µM (active) and 7.95 µM (active)

Question: For Cc1ccccc1S, which outcome is on record?
Answer: Its outcome is “inactive”.

Question: Which outcome does the source give for C[N+](C)(C)CCO here?
Answer: Its outcome is “inactive”.

Question: Which outcome does the source give for CCCC(O)C(CC)CO (stereo not given) here?
Answer: Its outcome is “inactive”.

Question: Which outcome does the source give for CC1=C(C=O)C(C)(C)CCC1 here?
Answer: The outcome was “inactive”.

Question: With O=C(O)CS as the compound, how does the outcome read?
Answer: The outcome was “inactive”.

Question: For CCCCCCOC(C)=O, which outcome is on record?
Answer: The outcome was “inactive”.

Question: With C=CC(=O)OCC(CO)(COC(=O)C=C)COC(=O)C=C as the compound, how does the AC50 read?
Answer: The AC50 was 22.2 µM (active).

Question: With CCOC(=O)C=Cc1ccccc1 as the compound, how does the outcome read?
Answer: The outcome was “inactive”.

Question: With CC/C=C\CCOC(=O)C(C)C as the compound, how does the outcome read?
Answer: Its outcome is “inactive”.

Question: Which outcome does the source give for CC(=O)OCC=C(C)CCC=C(C)CCC=C(C)C here?
Answer: The outcome was “inactive”.

Question: Which outcome does the source give for COc1ccccc1O here?
Answer: The outcome was “inactive”.

Question: For CCCCCCCC(=O)N(C)C, which outcome is on record?
Answer: Its outcome is “inactive”.

Question: Which outcome does the source give for CCC(=O)OC/C=C(\C)CCC=C(C)C here?
Answer: Its outcome is “inactive”.

Question: Which outcome does the source give for O=C(C=Cc1ccccc1)OCCCc1ccccc1 here?
Answer: The outcome was “inactive”.

Question: Which outcome does the source give for CCCCCCCCCCCCOC(C)=O here?
Answer: Its outcome is “inactive”.

Question: Which outcome does the source give for CCOc1ccc(NC(C)=O)cc1 here?
Answer: The outcome was “inactive”.

Question: For CC(C)OB(OC(C)C)OC(C)C, which outcome is on record?
Answer: Its outcome is “inactive”.

Question: With CCCCCCCCCCCCCCCCCC(=O)OCCCCCCCCCCCCCC(C)C as the compound, how does the outcome read?
Answer: The outcome was “inactive”.

Question: Which outcome does the source give for CC/C=C\CCCCO here?
Answer: The outcome was “inactive”.

Question: With CNC(=C[N+](=O)[O-])NCCSCc1ccc(CN(C)C)o1 as the compound, how does the outcome read?
Answer: Its outcome is “inactive”.

Question: Which outcome does the source give for [O-]/[N+](=N\O)c1ccccc1 here?
Answer: The outcome was “inactive”.

Question: With [Na+] as the compound, how does the outcome read?
Answer: The outcome was “inactive”.

Question: For CCCCN(CCCC)CCCCCCN(CCCC)CCCC, which outcome is on record?
Answer: The outcome was “inactive”.
